In PubChem BioAssay (NCATS):
Records with an inconclusive call do not appear. Values without a mark were called inactive. Active and inactive are the calls of the source. Calls follow the shape of the dose curve; as a rule, active = well fitted inhibition curve with a large enough effect; inconclusive = small, poorly fitted or top-dose-only effect; inactive = no such curve, though single readings can be large or run the other way.
% is scaled to controls: 0 for no effect and ±100 for the full control effect; potency is read from the fitted curve at half-maximal effect.

The molecules below were run against Retinaldehyde dehydrogenase 3 (Homo sapiens) (UniProt P47895) (assay: qHTS for Inhibitors of the Aldehyde Dehydrogenase Family (ALDH1A3) Confirmatory screens (AID 2061311; also: nearly all actives have a fitted effect of over 60% in size)). Details: ALDH inhibition qHTS; series mostly up to 46 µM; activity change, negative = inhibition: at the top concentration.
`c1cc2c(cc1CNc1ccc(N3CCCCC3)cc1)OCO2` was tested, and the Potency was 12.7 µM (active).
With `NC(=O)C1CCN(c2ncc(-c3ccc4c(c3)OC(F)(F)O4)s2)CC1` the “activity change, negative = inhibition” value was -16.6%.
`COc1cccc(-c2nc(-c3ccc(C(=O)O)cc3)no2)c1` was tested, and the Potency was 0.504 µM (active).
`COc1cccc(C2c3c(ncn(-c4ccccc4-c4ccccc4)c3=N)Oc3ccc4ccccc4c32)c1` (stereo unspecified) was tested, and the Potency was 15.8 µM (active).
For `CC(=O)NC(C)c1cc(F)c2cccnc2c1O` (stereo unspecified), the Potency was 11.3 µM (active).
With `Cc1cnc(-c2ccccc2CO)nc1NCC1CCN(c2cccnc2)CC1` the “activity change, negative = inhibition” value was -13.7%.
With `Cc1ccccc1Nc1nc(C#N)nc(NC2CCCC2)n1` the activity change, negative = inhibition was -21.8% [at 0.0073 µM].
With `Cc1ccc(S(=O)(=O)Nc2cc(F)ccc2C(=O)Nc2nc(-c3ccccc3)cs2)cc1` the “activity change, negative = inhibition” value was -3.34%.
For `CC(=O)Nc1sc2c(c1-c1nc3ccccc3o1)CCN(C(C)C)C2`, the Potency was 12.6 µM (active).
For `Cc1ccc(CNc2ccc(N3CCCCC3)cc2)cc1`, the Potency was 20.1 µM (active).
With `Cc1ccsc1CN(C)c1ncnc2ccc(-c3ccoc3)cc12` the Potency was 22.5 µM (active).
`Cc1ccc2nc3sc(C(=O)NCCCN(C)C)cc3cc2c1` was tested, and the Potency was 21.5 µM (active).
With `CC1(C)CC[C@]2(C(=O)O)CC[C@]3(C)C(=CCC4[C@@]5(C)C[C@@H](O)[C@H](O)[C@@](C)(CO)C5CC[C@]43C)[C@@H]2[C@@H]1O` (stereo partly specified) the Potency was 11 µM (active).
With `Cc1ccc(CNc2ncnc3ccc(-c4ccoc4)cc23)o1` the “outcome” value was “inactive; activator”.
With `O=C(O)c1ccc(-c2noc(-c3ccccc3F)n2)cc1` the Potency was 0.565 µM (active).
In the case of `COc1ccc(-n2c(C)c(C(C)=O)c3ccccc32)cc1`, the Potency is reported as 15.8 µM (active).
